Compound activity (PubChem BioAssay)
Rtt109 Vps75 – inhibitors of C. albicans Rtt109/Vps75 HAT, primary screen, biochemical, ThioGlo CoA-SH fluorescence, plate reader. 330,000 compounds, 0.16% hits. Histone acetyltransferase RTT109 (Candida albicans (strain SC5314 / ATCC MYA-2876)), …. inhibition, % at 34.9 µM. purified Rtt109/Vps75, 4 h;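 active = inhibition of at least 50% in every replicate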
Target sequence (Q5AAJ8 whole entry, looked up): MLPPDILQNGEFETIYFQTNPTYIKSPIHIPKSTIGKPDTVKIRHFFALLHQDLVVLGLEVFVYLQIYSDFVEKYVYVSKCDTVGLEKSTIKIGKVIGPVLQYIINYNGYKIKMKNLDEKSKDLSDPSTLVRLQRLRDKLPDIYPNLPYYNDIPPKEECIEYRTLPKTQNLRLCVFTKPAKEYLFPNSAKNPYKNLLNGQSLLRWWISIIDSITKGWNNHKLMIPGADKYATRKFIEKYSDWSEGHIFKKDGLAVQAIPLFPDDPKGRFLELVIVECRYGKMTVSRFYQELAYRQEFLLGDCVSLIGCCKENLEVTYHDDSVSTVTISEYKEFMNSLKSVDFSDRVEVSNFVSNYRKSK
LANA-H2B inh – blockers of LANA interaction with H2A/H2B – biochemical, FP readout, HTS, primary screen | cell-free LANA-H2A/H2B peptide, fluorescence polarization | inhibition, % (test concentration not listed) | 320,000 compounds, 0.6% hits; in the data active = inhibition mostly above about 10%, no sharp cut-off; inactive = mostly below about 6.7%
ALR H2O2 inh – inhibitors of human ALR sulfhydryl oxidase, primary screen, biochemical, H2O2 detection, HRP-luminol luminescence, single point | inhibition, % (no concentration beside the values) | 290,000 compounds, 3.8% hits | purified ALR, DTT oxidation | FAD-linked sulfhydryl oxidase ALR (Homo sapiens), P55789;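 active = mean replicate inhibition above about 79%, with every replicate also reaching it, limit read from the data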
Target sequence (P55789 whole entry, looked up): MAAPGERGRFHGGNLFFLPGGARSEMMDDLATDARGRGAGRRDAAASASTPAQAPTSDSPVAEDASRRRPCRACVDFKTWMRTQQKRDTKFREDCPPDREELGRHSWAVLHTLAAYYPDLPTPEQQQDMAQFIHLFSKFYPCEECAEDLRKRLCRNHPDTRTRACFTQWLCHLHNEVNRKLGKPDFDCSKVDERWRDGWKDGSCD
PRMT1 FP inh – PRMT1 methyltransferase inhibitors, primary screen, biochemical, fluorescence polarization | Protein arginine N-methyltransferase 1 (Homo sapiens), Q99873 | recombinant PRMT1, activity-based probe fluorescence polarization | AID 652257, 2013 | 370,000 compounds, 1.3% hits | inhibition, % at 2.79 µM;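 active = inhibition above about 21% made by adding two undisclosed values, limit read from the data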
ABHD5 PLIN5 PPI – ABHD5-PLIN5 interaction inhibitors, primary screen, cell lysate, split luciferase complementation, luminescence; Perilipin-5 (Homo sapiens) + 1-acylglycerol-3-phosphate O-acyltransferase ABHD5 (Homo …; Split G. princeps luciferase complementation, 4 h; inhibition, % at 4 µM; 360,000 compounds, 0.78% hits; AID 602281, 2012;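 active = inhibition above the mean inhibition across every tested compound plus 3 SD, cut at about 22% in these data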;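 also: 0% = DMSO only wells and the 100% control is not disclosed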
rCAG RNA binder – binders of r(CAG) RNA repeats, primary screen, biochemical, fluorescence | r(CAG) RNA repeat, TO-PRO-1 dye displacement fluorescence | inhibition, % at 3 µM | 370,000 compounds, 1.3% hits | AID 651821, 2012;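 active = inhibition above the plate cutoff, the mean of all test compounds on that plate plus 3 SD, cut at about 35% in these data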;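 also: 0% = DMSO alone and 100% = 100 µM mitoxantrone as full dye displacement; higher means more dye released from RNA so lower well fluorescence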
Numbers without * were called inactive. Rows were chosen to be rich in hits. Some 5.9% of all compounds tested hit in one or more screens of this group.

How did CCOC(=O)C1=CCN(S(=O)(=O)c2ccc(C)cc2)C1c1ccccc1 (stereo not given) do in these assays?
PRMT1 FP inh: -1.1; ABHD5 PLIN5 PPI: 2.4; rCAG RNA binder: 0.0

What do the screens show for `COC(=O)C(C)Oc1ccc(-c2nccc(-c3cccs3)n2)cc1` (stereo not given)?
Rtt109 Vps75: 9.7; LANA-H2B inh: 3.0; ALR H2O2 inh: 1.3; PRMT1 FP inh: -0.7; ABHD5 PLIN5 PPI: -7.0; rCAG RNA binder: 1.7

What do the screens show for `CC(C)C(=O)n1nc(-c2cccnc2)nc1NCc1ccc(F)cc1`?
Rtt109 Vps75: 3.6; LANA-H2B inh: 0.8; ALR H2O2 inh: 97.3*; PRMT1 FP inh: 1.6; ABHD5 PLIN5 PPI: -0.6; rCAG RNA binder: -3.3

Results for Cc1ccc(NC(=O)CN(C)C(=O)Cn2ncc(Cl)c(Cl)c2=O)cc1 ?
Rtt109 Vps75: -4.5; LANA-H2B inh: active; ALR H2O2 inh: 6.7; PRMT1 FP inh: 6.8; ABHD5 PLIN5 PPI: 7.5; rCAG RNA binder: 8.9

Results for CCn1c(-c2cc(-c3ccccc3)sc2N)n[nH]c1=S ?
Rtt109 Vps75: 1.5; LANA-H2B inh: 3.1; ALR H2O2 inh: 98.5*; PRMT1 FP inh: 9.5; ABHD5 PLIN5 PPI: -16.5; rCAG RNA binder: 10.8

What do the screens show for `COc1ccc(/C=C/C(=O)c2ccc(O)cc2)cc1`?
Rtt109 Vps75: 14.5; LANA-H2B inh: 3.1; ALR H2O2 inh: 97.4*; PRMT1 FP inh: 1.3; ABHD5 PLIN5 PPI: 5.9; rCAG RNA binder: 3.0

Results for CCOC(=O)c1c(C)[nH]c2cc(Br)c(O)cc12 ?
Rtt109 Vps75: 13.1; LANA-H2B inh: -2.6; ALR H2O2 inh: 10.6; PRMT1 FP inh: 0.6; ABHD5 PLIN5 PPI: -4.5; rCAG RNA binder: 1.3

How did O=C(C(=O)N1CCN(C(=O)C2CCCC2)CC1)c1cccc(C(F)(F)F)c1 do in these assays?
PRMT1 FP inh: -8.4; rCAG RNA binder: 1.4

Results for Cc1ccc(C(=O)c2coc3ccc(O)c(Cl)c23)cc1 ?
Rtt109 Vps75: 8.9; LANA-H2B inh: -0.5; ALR H2O2 inh: 97.5*; PRMT1 FP inh: 3.2; ABHD5 PLIN5 PPI: 1.6; rCAG RNA binder: 1.3

What do the screens show for `CC(=O)C[C@@H](O)CC(=O)[C@H]1OC(=O)[C@H](C)C/C=C\Cc2ccccc21`?
Rtt109 Vps75: -6.2; LANA-H2B inh: 6.7; PRMT1 FP inh: -2.3; ABHD5 PLIN5 PPI: 10.1; rCAG RNA binder: 3.6

What do the screens show for `O=C(/C=C\Nc1ccccn1)c1ccc(Cl)cc1`?
Rtt109 Vps75: 62.3*; LANA-H2B inh: 0.0; ALR H2O2 inh: 0.7; PRMT1 FP inh: -1.1; ABHD5 PLIN5 PPI: 8.3; rCAG RNA binder: 2.2

Results for CC(C)C(NC(=O)C1CCCCC1)C(=O)NCc1ccccn1 (stereo not given) ?
Rtt109 Vps75: 0.1; LANA-H2B inh: 0.5; ALR H2O2 inh: 0.1; PRMT1 FP inh: -0.8; ABHD5 PLIN5 PPI: -2.6; rCAG RNA binder: -1.8

What do the screens show for `COc1ccccc1C(=O)NC1CCCCN(C)C1=O` (stereo not given)?
PRMT1 FP inh: 0.6; rCAG RNA binder: 0.3

What do the screens show for `CC(C)C(=O)NCCCc1ccccc1`?
Rtt109 Vps75: -2.2; LANA-H2B inh: 1.6; PRMT1 FP inh: -0.3; ABHD5 PLIN5 PPI: 3.0; rCAG RNA binder: 0.8

What do the screens show for `COC(=O)[C@]1(Sc2ccc(C)cc2)CC(=O)N[C@@H]1c1ccccc1`?
PRMT1 FP inh: -3.0; ABHD5 PLIN5 PPI: -7.1; rCAG RNA binder: 1.6

Results for CCc1cc2c(nc1CC)CCCN2S(=O)(=O)c1ccc(F)cc1 ?
PRMT1 FP inh: 0.2; rCAG RNA binder: 1.5

What do the screens show for `CCN(CC)C(=O)[C@H]1C[C@H](CC(=O)NC/C=C(\C)CCC=C(C)C)C(=O)N2CCc3c([nH]c4cc(-c5ccco5)ccc34)[C@]12C`?
Rtt109 Vps75: -5.2; PRMT1 FP inh: 14.7; ABHD5 PLIN5 PPI: 10.0; rCAG RNA binder: 17.9

Results for CCCc1[nH]c2ccc(C#N)cc2c1CCC ?
Rtt109 Vps75: 11.5; LANA-H2B inh: 0.6; ALR H2O2 inh: 96.7*; PRMT1 FP inh: -0.6; ABHD5 PLIN5 PPI: -14.9; rCAG RNA binder: -1.9

How did CC(=O)c1ccc2c(c1)N(CCCN(C)C)c1ccccc1S2 do in these assays?
Rtt109 Vps75: 1.0; PRMT1 FP inh: 17.6; ABHD5 PLIN5 PPI: 2.3; rCAG RNA binder: 1.5

How did CCC1C/C(=C/c2ccco2)C(=O)/C(=C/c2ccco2)C1 (stereo not given) do in these assays?
LANA-H2B inh: 6.7; ALR H2O2 inh: 96.8*

How did c1ccc(-n2cnc3cc(NCc4ccncc4)ccc32)cc1 do in these assays?
Rtt109 Vps75: 0.6; LANA-H2B inh: 0.9; ALR H2O2 inh: 99.1*; PRMT1 FP inh: 6.3; ABHD5 PLIN5 PPI: 1.5; rCAG RNA binder: 5.7

How did Cc1ccc2nc(SCC(=O)Nc3cccc(F)c3)nc(=O)n2c1 do in these assays?
Rtt109 Vps75: -3.5; PRMT1 FP inh: -1.2; ABHD5 PLIN5 PPI: -7.8; rCAG RNA binder: 1.0

Results for COc1cc(/C=C2\Oc3cc(O)ccc3C2=O)ccc1O ?
Rtt109 Vps75: -143.1; LANA-H2B inh: -8.7; ALR H2O2 inh: 97.2*; PRMT1 FP inh: 6.4; ABHD5 PLIN5 PPI: 4.0; rCAG RNA binder: -29.8

Results for CCOc1ccc(NC(=O)CSC2=NCCN2)cc1 ?
Rtt109 Vps75: 2.3; LANA-H2B inh: 6.8; ALR H2O2 inh: 98.6*; PRMT1 FP inh: 8.3; ABHD5 PLIN5 PPI: 0.1; rCAG RNA binder: 0.0

How did COc1ccc2nc(NC(=O)Nc3ccccc3OC)sc2c1 do in these assays?
Rtt109 Vps75: -0.3; LANA-H2B inh: 2.8; ALR H2O2 inh: -12.7; PRMT1 FP inh: -3.2; ABHD5 PLIN5 PPI: 10.0; rCAG RNA binder: 0.6

Results for O=C(COc1ccc(Nc2ccccc2)cc1)Nc1ccncc1 ?
Rtt109 Vps75: 6.0; LANA-H2B inh: -2.4; ALR H2O2 inh: 90.1*; PRMT1 FP inh: 4.0; ABHD5 PLIN5 PPI: -11.6; rCAG RNA binder: 2.3

How did CC(C)c1[nH]nc2c1C(c1cccc(C(F)(F)F)c1)N(Cc1ccccc1)C2=O (stereo not given) do in these assays?
PRMT1 FP inh: 5.8; rCAG RNA binder: -0.4

What do the screens show for `COc1cc(OC)cc(C(=O)Nc2ccc(S(=O)(=O)Nc3cc(C)nc(C)n3)cc2)c1`?
LANA-H2B inh: -1.4; ALR H2O2 inh: 85.2*; PRMT1 FP inh: -0.7; rCAG RNA binder: 10.6

Results for C/C(=N\Nc1ccc(Cl)cc1)c1c(O)cc(C)oc1=O ?
Rtt109 Vps75: 5.6; LANA-H2B inh: -0.4; ALR H2O2 inh: 98.6*; PRMT1 FP inh: -2.0; ABHD5 PLIN5 PPI: -6.5; rCAG RNA binder: 6.2
